High-throughput results deposited in PubChem by National Center for Advancing Translational Sciences (NCATS).
Shown are actives, neighbours in structure and some others; about 20% of the full set was active somewhere.
Pf growth 96h – P. falciparum growth inhibition at 96 hour, primary screen for plastid delayed-death inhibitors; P. falciparum luciferase reporter growth, 96 h; Potency, µM (titrated, usually from 28.7 µM), for inactives: top-dose activity change, negative = inhibition, hits mostly inhibitors; hit rate 6.9% among 320,000; AID 504834; further: potency means the concentration at half of the fitted maximal effect; on the % scale 0 is the no-effect control and ±100 the full control effect
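Cell-based qHTS: luciferase-tagged P. falciparum in erythrocytes (2% hematocrit, 0.05% parasitemia final) incubated with compounds for 96 hours, 37 C, 5% CO2; luciferase detection reagent then added and luminescence measured.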
HCMV inh – human cytomegalovirus inhibition | HFF cells, HCMV-luciferase reporter, 72 h; hits give low values | activity change, negative = inhibition, % at 57.5 µM | hit rate 4.5% among 410,000; in the data active means activity change below about -60%; inconclusive means no clear call, values can overlap the other calls; inactive means above about -39%; further: on the % scale 0 is the no-effect control and ±100 the full control effect
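Inhibition of viral replication was scored as loss of reporter luminescence in HFFs infected with HCMV-luciferase (MOI 1 PFU/cell) for 72 h; compounds tested at 2 doses, normalized to buffer and Salinomycin controls.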
Cycloheximide cs – counter-screen for Shiga toxin inhibitors: cycloheximide protein synthesis inhibition | cell reporter, cycloheximide protein synthesis inhibition counterscreen | max response, % | hit rate 12% among 300,000 | AID 2314; in the data active means max response mostly above about 13%, no sharp cut-off; inactive means mostly below about 14%; further: read at 38.3 µM for the half of the compounds with a filed dose; 0% is about no effect
Shiga toxin inh – Shiga toxin inhibition | Vero cells, Shiga toxin protein synthesis inhibition reporter | inhibition, % at 38.7 µM | hit rate 9.2% among 290,000 | AID 2315; in the data active means inhibition mostly above about 28%, no sharp cut-off; inactive means mostly below about 43%; further: 0% is about no effect
Pf growth 48h – inhibits P. falciparum growth in the first generation, 48 h. P. falciparum luciferase growth in erythrocytes, 48 h. Potency, µM (titrated, usually from 28.7 µM), for the others: top-dose activity change, negative = inhibition, actives largely listed as inhibitors. hit rate 5.9% among 310,000; further: potency means the concentration at half of the fitted maximal effect; on the % scale 0 is the no-effect control and ±100 the full control effect
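A one-generation exposure of luciferase-tagged malaria parasites in RPMI 1640/Albumax erythrocyte culture, 37 C and 5% CO2. Inhibition is inferred from decreased luminescence after adding detection reagent.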
Numbers without * were called inactive. Unless noted, the call rests on the fitted dose curve; in most records, active means well fitted inhibition curve with a large enough effect; inconclusive means small, poorly fitted or top-dose-only effect, or another doubt; inactive means no such curve, though single readings can be large or run the other way.

Results for COc1ccc(C2C(C(=O)Nc3cccc(OC)c3)c3ccccc3C(=O)N2C)cc1 (centres undefined) ?
Pf growth 96h: 1.4%; HCMV inh: -1.6; Cycloheximide cs: 1.7; Shiga toxin inh: -5.3; Pf growth 48h: inconclusive

Results for O=C(COc1ccccc1)Nc1ccc2oc(=O)ccc2c1 ?
Pf growth 96h: 23.8%; HCMV inh: inconclusive; Cycloheximide cs: 23.0*; Shiga toxin inh: 51.9*; Pf growth 48h: 42.0%

Results for Cc1cc(C(=O)CSc2n[nH]c(N)n2)c(C)n1C1CC1 ?
Pf growth 96h: inconclusive; HCMV inh: -22.5; Cycloheximide cs: -4.0; Shiga toxin inh: 12.2; Pf growth 48h: -0.6%

What do the screens show for `CC(C)(C)C(=O)Cn1c(NCCCO)nc2ccccc21`?
Pf growth 96h: 11.7µM*; HCMV inh: 6.0; Cycloheximide cs: -4.4; Shiga toxin inh: -23.9; Pf growth 48h: 11.4%

How did O=C(Nc1nccs1)c1ccc(N2CCOCC2)c([N+](=O)[O-])c1 do in these assays?
Pf growth 96h: 47.5%; HCMV inh: 17.2; Cycloheximide cs: 50.2*; Shiga toxin inh: 86.1*; Pf growth 48h: 132.0%

What do the screens show for `COc1ccc(C(=O)NNC(=O)Cn2nnc(-c3ccc(OC)c(OC)c3)n2)cc1`?
Pf growth 96h: 22.2%; HCMV inh: inconclusive; Cycloheximide cs: -5.7; Shiga toxin inh: -4.2; Pf growth 48h: -0.6%

Results for COc1cc(Cl)c(C)cc1NC(C)C(=O)Nc1cc(C(F)(F)F)ccc1N1CCOCC1 (centres undefined) ?
Pf growth 96h: 0.0657µM*; HCMV inh: -20.2; Cycloheximide cs: 1.0; Shiga toxin inh: -9.2; Pf growth 48h: 0.147µM*

Results for Cc1cc(/C(N)=N/OC(=O)Nc2ccc(Cl)cc2)no1 ?
Pf growth 96h: 0.0%; HCMV inh: 140.0; Cycloheximide cs: 26.9*; Shiga toxin inh: 55.5*; Pf growth 48h: 60.8%

How did O=c1ccc(Cc2ccccn2)n[nH]1 do in these assays?
Pf growth 96h: inconclusive; HCMV inh: 71.6; Cycloheximide cs: -4.3; Shiga toxin inh: -8.6

What do the screens show for `O=C(Cn1cnc2cc([N+](=O)[O-])ccc2c1=O)Nc1ccccc1-c1ccccc1`?
Pf growth 96h: inconclusive; HCMV inh: 0.0; Cycloheximide cs: -1.9; Shiga toxin inh: 3.7; Pf growth 48h: inconclusive

How did COc1ccc(CN(C(=O)Cc2cccs2)C(C(=O)NC2CCCC2)c2ccncc2)cc1 (centres undefined) do in these assays?
Pf growth 96h: 14.7µM*; HCMV inh: 3.7; Cycloheximide cs: -1.6; Shiga toxin inh: -5.9; Pf growth 48h: inconclusive

Results for CC(C)(C)OC(=O)N[C@@H](C(=O)OC(C)(C)C)c1ccc2c(c1)OCO2 ?
Pf growth 96h: inconclusive; HCMV inh: -0.4; Pf growth 48h: inconclusive

How did CC(C)C(=O)Nc1cccc(NC(=O)c2cc3ccccc3o2)c1 do in these assays?
HCMV inh: 64.0; Cycloheximide cs: 54.0*; Shiga toxin inh: 42.2*; Pf growth 48h: 69.4%

Results for CC(C)CNC(=O)c1ccccc1NC(=O)c1ccc(CN2CCOCC2)cc1 ?
Pf growth 96h: 30.4%; HCMV inh: 38.1; Cycloheximide cs: -0.8; Shiga toxin inh: 9.4; Pf growth 48h: 8.28µM*

How did Cc1ccc(NC2=C(C(=O)c3ccccc3)N(C)S(=O)(=O)c3ccccc32)cc1 do in these assays?
Pf growth 96h: 11.7µM*; HCMV inh: inconclusive; Cycloheximide cs: 2.6; Shiga toxin inh: -3.6; Pf growth 48h: 9.28µM*

Results for O=C(O)CSc1nnc(-c2ccc3c(c2)OCO3)o1 ?
HCMV inh: 36.4; Cycloheximide cs: -2.0; Shiga toxin inh: 49.9; Pf growth 48h: -11.2%

Results for CCOc1ccc(S(=O)(=O)N2CCC(C(=O)OC(C)C(=O)N3CCOCC3)CC2)cc1 (centres undefined) ?
Pf growth 96h: -16.2%; HCMV inh: 8.4; Pf growth 48h: -13.9%

What do the screens show for `CC(=O)Nc1ccc(OCc2cnc(Cl)s2)cc1`?
Pf growth 96h: -12.6%; HCMV inh: 59.4; Cycloheximide cs: 25.0*; Shiga toxin inh: 35.1; Pf growth 48h: 29.1%

What do the screens show for `O=C(Nc1ccc(-c2noc(-c3ccccc3F)n2)cc1)c1cccs1`?
Pf growth 96h: 9.28µM*; HCMV inh: 24.4; Cycloheximide cs: 45.9*; Shiga toxin inh: 71.3*; Pf growth 48h: 16.3%

How did Cc1cc(C)c(NC(=O)Cn2nnc(C(=O)NCc3ccc4c(c3)OCO4)c2N)c(C)c1 do in these assays?
Pf growth 96h: 14.7µM*; Cycloheximide cs: 17.5; Shiga toxin inh: -9.0; Pf growth 48h: 19.9%

Results for Cc1ccccc1OC(C)C(=O)N1CCN(c2ccccn2)CC1 (centres undefined) ?
Pf growth 96h: 101.1%; HCMV inh: 10.3; Cycloheximide cs: 1.6; Shiga toxin inh: -30.4; Pf growth 48h: 1.0%
